# Source: PubChem BioAssay (NCATS)
# Results filed as inconclusive are left out. The source made the active and inactive calls. The call rests on the fitted dose curve.
# Experiment: Cell Viability - HepG2 (AID 433);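 further: potency for ATP loss meaning cytotoxicity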
# Conditions: qHTS
# Excerpt: NIH Chemical Genomics Center [NCGC]
# NIH Molecular Libraries Screening Centers Network [MLSCN]
# National Institutes of Environmental Health Sciences [NIEHS]
# National Toxicology Program [NTP]
# We have developed a 1536-well cell-based assay for quantitative high throughput screening (qHTS) against a number of cell lines to determine in vitro cytotoxicity of small molecules. This particular assay uses the HepG2 cell line which is derived from hepatocellular carcinoma.
# NCGC Assay Protocol Summary:
# The CellTiter-Glo luminescent cell viability assay (Promega) is a homogeneous method to measure the number of viable cells in culture. The end point readout of this assay is based on quantitation of intracellular ATP, an indicator of metabolic activity, using the luciferase reaction. Luciferase catalyzes the oxidation of beetle Luciferin to oxyluciferin and light in the presence of ATP. The luminescent signal is proportional to amount of ATP present.
# Using the CellTiter-Glo luminescent cell viability assay, the amount of cellular ATP was measured in the HepG2 cell line with complete culture medium following compound treatment for 40 hours. The assay was performed in opaque white Kalypsys 1536-well plates. In the screen, tamoxifen and doxorubicin were used as positive controls. Library compounds were measured for their ability to cause acute toxicity in the cell line, as reflected by a decrease in intracellular ATP levels, in a concentration-dependent manner. Data were normalized to the controls for basal activity (DMSO only) and 100% inhibition (100 uM tamoxifen). AC50 values were determined from concentration-response data modeled with the standard Hill equation.
# qHTS protocol fo CellTiter Glo HepG2 cellular assay
# [Step] [Parameter] [Value] [Description]
# 1. Reagent; 5 uL; 1500 HepG2 cells/well
# 2. Time; 5 hr; 37 °C incubation
# 4. Controls; 23 nL; Tamoxifen 0.34 uM to 100 uM & Doxorubicin 0.02 nM to 100 uM
# 5. Time; 40 hr; 37 °C incubation
# 6. Reagent; 5 uL; CellTiter Glo reagent
# 7. Time; 20 min; Room Temperature
# 8. Detection; Luminescence; Viewlux plate reader
# Keywords: cell viability, cytotoxicity, HepG2 cell line, luminescence, NTPHTS, NTPHTS_NCGC, NIEHS, EPA, DSSTox, MLSMR, MLSCN, NIH Roadmap, qHTS, NCGC
# Potency means the concentration at half of the fitted maximal effect.
row,Structure (SMILES),Potency
1,COc1cc2c(c(OC)c1OC)-c1ccc(OC)c(=O)cc1[C@@H](NC(C)=O)CC2,> 92 µM (inactive)
2,CC(C)NCC(O)c1ccc(O)c(O)c1 (stereo not given),> 92 µM (inactive)
3,CC(C)C(=O)Nc1ccc([N+](=O)[O-])c(C(F)(F)F)c1,> 92 µM (inactive)
4,COc1ccc2[nH]cc(CCNC(C)=O)c2c1,> 92 µM (inactive)
5,COc1ccc2c(c1)c(CC(=O)O)c(C)n2C(=O)c1ccc(Cl)cc1,> 92 µM (inactive)
6,O=c1c(-c2ccc(O)cc2)coc2cc(O)cc(O)c12,> 92 µM (inactive)
7,NCCS(=O)(=O)O,> 92 µM (inactive)
8,N[C@@H](Cc1c[nH]c2ccc(O)cc12)C(=O)O,> 92 µM (inactive)
9,Clc1ccc(C(c2ccccc2Cl)C(Cl)Cl)cc1 (stereo not given),> 92 µM (inactive)
10,Cc1cn([C@H]2C[C@H](N=[N+]=[N-])[C@@H](CO)O2)c(=O)[nH]c1=O,> 92 µM (inactive)
11,O=c1[nH]cc(F)c(=O)[nH]1,> 92 µM (inactive)
12,Cc1ccc(-c2cc(C(F)(F)F)nn2-c2ccc(S(N)(=O)=O)cc2)cc1,> 92 µM (inactive)
13,CC(COc1ccccc1)N(CCCl)Cc1ccccc1 (stereo not given),38.6 µM (active)
14,Cn1c(=O)c2[nH]cnc2n(C)c1=O,> 92 µM (inactive)
15,Nc1ccn([C@H]2CC[C@@H](CO)O2)c(=O)n1,> 92 µM (inactive)
16,CCC1(c2ccccc2)C(=O)NCNC1=O,> 92 µM (inactive)
17,Cn1c(=O)c2c(ncn2C)n(C)c1=O,> 92 µM (inactive)
18,NS(=O)(=O)c1cc2c(cc1Cl)NCNS2(=O)=O,> 92 µM (inactive)
19,Nc1c2c(nc3ccccc13)CCCC2,> 92 µM (inactive)
20,Cc1cn([C@H]2C=C[C@@H](CO)O2)c(=O)[nH]c1=O,> 92 µM (inactive)
